# In the supplement of paper PMC10981050:
# Where “and” joins values, the source holds several entries; their conditions need not be identical. Equal values may be shown once. Where a name gives a salt, the structure may show the parent alone.
# How the values were obtained:
# Assay in all cases: cell viability relative to vehicle control; higher = less cytotoxic
# Conditions in all cases: 10 µM
# K562 = tested on: K562
# Procedure, shortened: (§1)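 Four leukaemia lines, as CRISPR-edited mutant clones and isogenic wild-type clones, were tested against Selleck bioactive, kinase and epigenetic probe libraries after removal of identity-inconsistent compounds. Cells were exposed to a single 10 µM dose for 48 h, and CellTiter-Glo luminescence was then read. Viability was calculated relative to the on-plate vehicle control.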
# MARIMO = tested on: MARIMO
# Procedure, shortened: as §1
# MOLM14 = tested on: MOLM14
# Procedure, shortened: as §1
# OCI-AML2 = tested on: OCI-AML2
# Procedure, shortened: as §1
Structure (SMILES),cell viability (K562; SRSF2 genotype: SRSF2 P95H/wt),cell viability (K562; SRSF2 genotype: SRSF2 wt/wt) [%],cell viability (MARIMO; SRSF2 genotype: SRSF2 P95H/wt) [%],cell viability (MARIMO; SRSF2 genotype: SRSF2 wt/wt) [%],cell viability (MOLM14; SRSF2 genotype: SRSF2 P95H/wt) [%],cell viability (MOLM14; SRSF2 genotype: SRSF2 wt/wt) [%],cell viability (OCI-AML2; SRSF2 genotype: P95H/wt) [%],cell viability (OCI-AML2; SRSF2 genotype: wt/wt) [%]
CC1OC(OC2C(CO)OC(OCC3OC(OC(=O)C45CCC(C)(C)CC4C4=CCC6C7(C)CCC(OC8OCC(O)C(O)C8OC8OC(C)C(O)C(O)C8O)C(C)(CO)C7CCC6(C)C4(C)CC5)C(O)C(O)C3O)C(O)C2O)C(O)C(O)C1O (centres undefined) [Hederacoside C],101% and 93%,95.3,96.9,101,97.3,98,93.5,106
Cc1[nH]c2ccccc2c1CCNC(=O)c1cccs1,92% and 93.8%,100,90,97.2,106,99.4,94.5,97.4
OC(CNCC(O)C1CCc2cc(F)ccc2O1)C1CCc2cc(F)ccc2O1 (centres undefined) [Nebivolol HCl],61.4% and 73%,80.7,60.4,60.5,58.6,62.5,50.6,61.5
CC(C)OC(=O)OCOP(=O)(CO[C@H](C)Cn1cnc2c(N)ncnc21)OCOC(=O)OC(C)C [Tenofovir Disoproxil Fumarate],92.9% and 94.9%,82.2,79.8,79.2,34.7,28.4,14.3,22.9
CCc1ccc(C(=O)C(C)CN2CCCCC2)cc1 (centres undefined) [Eperisone hydrochloride],91.5% and 94.7%,93.1,81.3,95.5,38.1,70,33.5,47.8
O=C(O)Cn1nnc(-c2cc(N3CCC(Oc4cc(F)ccc4Br)CC3)no2)n1,106% and 102%,110,101,104,103,103,101,103
Fc1ccc(Cl)cc1-c1nc(Nc2ccncc2)c2nccnc2n1,86.8% and 88.9%,79.9,92.1,104,108,96,104,103
O=C(/C=C/c1ccc(CN(CCO)CCc2c[nH]c3ccccc23)cc1)NO [LAQ824 (Dacinostat)],1.15% and 10.3%,2.76,5.99,11.9,0.84,0.58,1.63,2.36
CC(C)(C)OC(=O)N[C@H]1CCCCC/C=C\[C@@H]2C[C@@]2(C(=O)NS(=O)(=O)C2CC2)NC(=O)[C@@H]2C[C@@H](OC(=O)N3Cc4cccc(F)c4C3)CN2C1=O [Danoprevir (ITMN-191)],97.7% and 108%,98.9,106,106,96.8,101,123,108
CC(C)C(=O)Oc1ccc(CO)cc1[C@H](CCN(C(C)C)C(C)C)c1ccccc1 [Fesoterodine Fumarate],97.2% and 107%,102,91.7,98.4,102,104,113,98
Nc1c(Br)cc(Br)cc1CN[C@H]1CC[C@H](O)CC1 [Ambroxol HCl],103% and 109%,105,106,102,101,107,104,101
CCCCC(C)(O)C/C=C/[C@H]1[C@H](O)CC(=O)[C@@H]1CCCCCCC(=O)OC (mixture of isomers) [Misoprostol],89.4% and 78.1%,84.4,82.6,79,83.5,80.2,89.2,84
CCOc1cc(N2CCC(O)CC2)ccc1Nc1ncc2c(n1)N(C)c1ccccc1C(=O)N2C,91% and 89.7%,88,73,59.6,62.4,55.3,58.3,67.9
CC(=O)NC(Cc1ccc(O)cc1)C(=O)NC(CCCN=C(N)N)C(=O)NC(Cc1ccccc1)C(N)=O (centres undefined),87.2% and 83.5%,85.6,84.2,88.4,87.3,85.4,87.9,87.5
Nc1nc2[nH]cnc2c(=S)[nH]1 [Thioguanine],25.9% and 28.5%,26.8,46.3,37.5,35.2,23,13.5,20.5
CC1OC2OC3C(OCC(O)C3O)OC(=O)C34CCC(C)(C)CC3C3=CCC5C6(C)CC(O)C(OC7OC(CO)C(O)C(O)C7OC7OCC(OC(=O)CC(C)(O)CC(=O)OC1C(OC1OCC(O)C(O)C1O)C2O)C(O)C7O)C(C)(CO)C6CCC5(C)C3(C)CC4O (centres undefined) [Tubeimoside II],23.1% and 15.2%,16.7,46.2,70.6,51.2,86.1,28.5,38.4
O=C(Oc1cccc(F)c1OC(=O)c1cccc(O)c1)c1cccc(O)c1,92.4% and 99.5%,94.9,68.8,88.4,78.4,80.3,92.6,82.4
"CC1(C)CCCC2(C)C1CCC1(C)OCCC12 (single isomer, unassigned; (-)) [(-)-Ambroxide]",94.6% and 94.5%,99.7,97.9,101,95.9,96.4,98,103
CC(C)CN(CC(=O)N1CCN(CC(OCc2ccc3ccccc3c2)c2ccc(Cl)cc2Cl)CC1)CC(C)C (centres undefined),73.4% and 83%,79.2,54.3,43.2,56.2,71,36,41.8

Structure (SMILES),cell viability (K562; SRSF2 genotype: SRSF2 P95H/wt),cell viability (K562; SRSF2 genotype: SRSF2 wt/wt) [%],cell viability (MARIMO; SRSF2 genotype: SRSF2 P95H/wt) [%],cell viability (MARIMO; SRSF2 genotype: SRSF2 wt/wt) [%],cell viability (MOLM14; SRSF2 genotype: SRSF2 P95H/wt) [%],cell viability (MOLM14; SRSF2 genotype: SRSF2 wt/wt) [%],cell viability (OCI-AML2; SRSF2 genotype: P95H/wt) [%],cell viability (OCI-AML2; SRSF2 genotype: wt/wt) [%]
Cc1nc(Nc2ncc(C(=O)Nc3c(C)cccc3Cl)s2)cc(N2CCN(CCO)CC2)n1 [Dasatinib],21.5% and 39.8%,27.1,68.1,61.3,40.3,35.1,31.8,40.6
COc1cc(O)c2c(c1)C(=O)c1cc(C)cc(O)c1C2=O [Rheochrysidin (Physcione)],96.9% and 101%,95.5,98.4,111,102,103,92.5,102
CN1CCN(c2ccc(OC(F)(F)F)c(Nc3ncc4c(n3)-c3c(c(C(N)=O)nn3CCO)CC4)c2)CC1,29.2% and 49.6%,46,24.7,22.9,17.5,4.9,14.6,18.8
COc1cc([C@@H]2c3cc4c(cc3[C@@H](O[C@@H]3O[C@@H]5CO[C@@H](c6cccs6)O[C@H]5[C@H](O)[C@H]3O)[C@H]3COC(=O)[C@H]23)OCO4)cc(OC)c1O [Teniposide (Vumon)],8.79% and 17.8%,6.27,3.97,2.15,0.52,0.37,0.66,0.72
NC(=O)c1ccc[n+]([O-])c1 [Nicotinamide N-oxide],110%,111,107,109,98.7,105,112,101
CC(C)(O)[C@H]1CC[C@@](C)(C2[C@@H](O)C[C@@]3(C)[C@@H]4C[C@H](O)C5C(C)(C)[C@@H](O)CCC56CC46CC[C@]23C)O1 (some centres undefined) [Cycloastragenol],105% and 109%,97.6,112,118,108,107,111,110
CC(C)C(C)C(O)C(O)C(C)C1CCC2C3COC(=O)C4CC(O)C(O)CC4(C)C3CCC12C (centres undefined) [Brassinolide],98.5% and 94.6%,99.3,107,115,95.8,103,120,103
Cc1ccc(CNc2ncnc3ccc(-c4ccc(CO)o4)cc23)o1,97.3% and 96.8%,101,90,95.8,81.7,94.2,77.5,84.3
CCCC[S+]([O-])c1sc2nc(-c3cccs3)cc(-c3ccccc3)c2c1N (centres undefined),94.5% and 97%,92.9,95,109,103,99.4,98.7,98.8
NS(=O)(=O)c1cc(Cl)c(Cl)c(S(N)(=O)=O)c1 [Dichlorphenamide (Diclofenamide)],108% and 97%,95.9,91.9,102,105,99.6,93.4,103
CC1(C)S[C@@H]2[C@H](NC(=O)C(C(=O)O)c3ccccc3)C(=O)N2[C@H]1C(=O)O (some centres undefined) [Carbenicillin disodium],93.2% and 88.7%,97.2,90.3,98.8,98.6,95.4,95,93
Cc1onc(-c2ccccc2)c1-c1ccc(S(N)(=O)=O)cc1 [Valdecoxib],97.6% and 94.6%,95.6,96.4,97.6,90.6,95.4,81.8,88.5
CCOc1ccc(Cc2cc([C@@H]3O[C@H](SC)[C@@H](O)[C@H](O)[C@H]3O)ccc2Cl)cc1 [Sotagliflozin (LX4211)],84.2% and 86%,81.4,86.3,97.3,89.7,89.5,88.6,96.9
Cc1cc(CN2CCN(c3c(Br)cnc4nc(-c5ccc(N6CCN(C)CC6)cc5)[nH]c34)CC2)no1,19.6% and 18.5%,24.2,88.8,87,0.57,0.62,6.22,1.52
O=C(c1ccccc1)c1ccc2nc(NC(=O)c3csc(C4CCN(c5ncnc6ccsc56)CC4)n3)[nH]c2c1,45.4% and 37.5%,39.3,41.3,37.5,34.2,26.5,26.2,25
C1N2CN3CN1CN(C2)C3 [Methenamine (Mandelamine)],104% and 102%,99.1,103,108,107,105,99,112
O=C1O[C@H]2[C@@H]3OC(=O)c4cc(O)c(O)c(O)c4-c4c(cc(O)c(O)c4O)C(=O)OC[C@H]2O[C@@H](OC(=O)c2cc(O)c(O)c(O)c2)[C@@H]3OC(=O)c2cc(O)c(O)c3c2[C@@H]2C1=CC(=O)[C@](O)(O3)C2(O)O [Geraniin],94.9% and 95.9%,103,97.3,86,106,97.7,96.1,92.1
COc1ccc(C2CNC(=O)C2)cc1OC1CCCC1 (centres undefined) [Rolipram],92.9% and 98%,98.6,104,102,101,103,108,110
CCOCCn1c(N2CCCN(C)CC2)nc2ccccc21 [Emedastine],100% and 96.7%,101,101,107,102,107,114,104
